The structures appear in SMILES notation. Compounds without any hit were thinned out: in the full panel of roughly 83,000, 20% have a hit.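 For each line, cells grew in 96-well plates with the test compound present at a single concentration for 48 hours.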 Values without a mark were called inactive. The source made the active and inactive calls. Rule for the calls: active = growth percent below 10; inactive = the rest.

Test systems include HCT-15 colon; HT29 colon; SNB-75 CNS; SNB-19 CNS; U251 CNS; PC-3 prostate; SK-MEL-5 melanoma; UACC-62 melanoma; LOX IMVI melanoma; SK-MEL-28 melanoma; SK-MEL-2 melanoma; EKVX NSCLC; SN12C renal; UO-31 renal; TK-10 renal; ACHN renal; CAKI-1 renal; A498 renal; CCRF-CEM leukemia; MOLT-4 leukemia.
What all share (assay): NCI-60 one-dose screen, 48 h (100 = growth as untreated, 0 = no growth, -100 = all killed)
Conditions in all cases: 10 µM unless noted

For the compound `COc1ccc(C(=O)C/C(=C\c2ccc(O)c(OC)c2)C(=O)NN)cc1`, the growth in the assay on HCT-15 colon is 64.2%; in the assay on HT29 colon, 102%; in the assay with SNB-75 CNS it was 99.6%; with SNB-19 CNS it was 85%; with U251 CNS, 84.9%; in the assay on PC-3 prostate it was 67.3%. The growth with SK-MEL-5 melanoma was 75%; in the assay with UACC-62 melanoma it was 75.8%; in the assay with LOX IMVI melanoma, 82.2%; with SK-MEL-28 melanoma, 75.6%; with SK-MEL-2 melanoma, 90.8%; with EKVX NSCLC, 94%. Also, the growth was 89% with SN12C renal; 67.9% in the assay on UO-31 renal; 111% in the assay with TK-10 renal; 85.4% with ACHN renal; 77.9% in the assay on CAKI-1 renal; 105% in the assay with A498 renal. The figures for the growth in the assay with CCRF-CEM leukemia and in the assay on MOLT-4 leukemia were 73.8% and 87.5%, respectively.

As to `N#CC1=C(N)Oc2c(sc3c(F)cccc23)C1c1ccc([N+](=O)[O-])cc1` (stereo not given), the growth in the assay on HCT-15 colon is -54.5% (active); with HT29 colon, -13.6% (active); with SNB-75 CNS, -35.3% (active); in the assay with SNB-19 CNS, -27.9% (active); in the assay with U251 CNS, -64.5% (active); in the assay on PC-3 prostate it was -10.4% (active). The growth with SK-MEL-5 melanoma was -95.9% (active); in the assay with UACC-62 melanoma, -75.6% (active); with LOX IMVI melanoma it was -83.1% (active); in the assay with SK-MEL-28 melanoma, -44.1% (active); in the assay with SK-MEL-2 melanoma, -42.2% (active); in the assay on EKVX NSCLC it was -2.24% (active). Further, the growth is -79% (active) with SN12C renal; -26.4% (active) in the assay with UO-31 renal; -7.94% (active) in the assay on TK-10 renal; -2.28% (active) in the assay on ACHN renal; 0.858% (active) in the assay with CAKI-1 renal; -36.3% (active) in the assay on A498 renal. For the same compound, the growth with CCRF-CEM leukemia is 3.46% (active); in the assay with MOLT-4 leukemia it was -1.93% (active).

For the compound `c1ccc2cc(Cn3cc(CSc4nc5ccccc5s4)nn3)ccc2c1`, the growth in the assay on HCT-15 colon is 107%; with HT29 colon, 95.7%; with SNB-75 CNS, 101%; with SNB-19 CNS, 93.3%; with U251 CNS, 95.6%; with PC-3 prostate, 93.1%. For the same compound, the growth in the assay with SK-MEL-5 melanoma was 107%; in the assay on UACC-62 melanoma, 84.8%; with LOX IMVI melanoma it was 98.8%; in the assay with SK-MEL-28 melanoma, 102%; in the assay on SK-MEL-2 melanoma, 90.6%; with EKVX NSCLC, 101%. Moreover, the growth in the assay on SN12C renal is 94.5%; with UO-31 renal, 77.6%; with TK-10 renal, 102%; in the assay with ACHN renal, 99.3%; in the assay with CAKI-1 renal, 83.3%; with A498 renal, 97.3%. For the same compound, the values for the growth with CCRF-CEM leukemia and with MOLT-4 leukemia were 97.2% and 96.4%, respectively.

Take `N=C(N)c1ccc(-c2ccc(-c3cc(Cl)cc(Cl)c3)s2)s1`: the growth is -84.8% (active) in the assay on HCT-15 colon; -80.1% (active) in the assay with HT29 colon; 3.24% (active) in the assay with SNB-75 CNS; -61.9% (active) in the assay with SNB-19 CNS; -86.5% (active) in the assay with U251 CNS; 35.6% in the assay with PC-3 prostate. Besides, the growth in the assay with SK-MEL-5 melanoma is 86.6%; with UACC-62 melanoma, -74% (active); in the assay on LOX IMVI melanoma, -82.4% (active); with SK-MEL-28 melanoma, 33.7%; with SK-MEL-2 melanoma, 83.4%; with EKVX NSCLC, -12.2% (active). Moreover, the growth in the assay on SN12C renal is -65.4% (active); in the assay with UO-31 renal, -40.2% (active); in the assay on TK-10 renal, -26.5% (active); in the assay on ACHN renal, -54.2% (active); in the assay on CAKI-1 renal it was 2.68% (active); with A498 renal it was 73.6%. Besides, the growth in the assay on CCRF-CEM leukemia was -12.4% (active); in the assay with MOLT-4 leukemia, -41.9% (active).

Consider `O=C(Nc1cccnc1Nc1ccc(Cl)cc1)c1cn(Cc2cccc(Oc3ccccc3)c2)nn1`, for which the growth is 25.6% in the assay on HCT-15 colon; 27.2% in the assay on HT29 colon; 42.1% with SNB-75 CNS; 50.1% with SNB-19 CNS; 39.4% in the assay on U251 CNS; 35% in the assay on PC-3 prostate. Further, the growth in the assay with SK-MEL-5 melanoma was 12.6%; with UACC-62 melanoma, 30.6%; in the assay on LOX IMVI melanoma it was 31.1%; with SK-MEL-28 melanoma, 61.7%; with SK-MEL-2 melanoma it was 61.8%; in the assay on EKVX NSCLC, 53.5%. For the same compound, the growth was 46.4% with SN12C renal; 31.9% in the assay on UO-31 renal; 82.4% with TK-10 renal; 55.2% in the assay on ACHN renal; 53.6% in the assay on CAKI-1 renal; 26.6% with A498 renal. Moreover, the growth is 39% with CCRF-CEM leukemia and 28.8% in the assay with MOLT-4 leukemia.

Turning to `COc1ccc(-c2cc(-c3cc(OC)ccc3OC)nc(SCC(C)=O)c2C#N)cc1`, the growth was 52.7% in the assay with HCT-15 colon; 81.8% with HT29 colon; 42.7% in the assay with SNB-75 CNS; 75.8% in the assay on SNB-19 CNS; 74.4% in the assay on U251 CNS; 56.2% in the assay with PC-3 prostate. The growth with SK-MEL-5 melanoma is 65.7%; in the assay with UACC-62 melanoma, 67.1%; with LOX IMVI melanoma it was 57.9%; with SK-MEL-28 melanoma it was 68%; in the assay with SK-MEL-2 melanoma, 78.6%; in the assay on EKVX NSCLC, 51.6%. The growth in the assay with SN12C renal was 76.7%; in the assay on UO-31 renal, 41.1%; in the assay on TK-10 renal, 101%; in the assay on ACHN renal it was 56.5%; in the assay on CAKI-1 renal it was 40.6%; in the assay with A498 renal it was 39%. In addition, the growth is 69.2% in the assay on CCRF-CEM leukemia and 37.9% in the assay on MOLT-4 leukemia.

In the case of `O=[N+]([O-])c1ccccc1Nc1ccc2ccccc2c1`, the growth in the assay on HCT-15 colon was 93.5%; with HT29 colon it was 94.1%; in the assay with SNB-75 CNS it was 62.9%; in the assay on SNB-19 CNS it was 89.8%; with U251 CNS, 92.7%; in the assay on PC-3 prostate, 92.3%. In addition, the growth in the assay with SK-MEL-5 melanoma was 98.6%; in the assay with UACC-62 melanoma it was 79.5%; with LOX IMVI melanoma, 92.5%; in the assay with SK-MEL-28 melanoma, 101%; with SK-MEL-2 melanoma, 104%; in the assay on EKVX NSCLC, 87.7%. In addition, the growth is 98.9% with SN12C renal; 59.4% in the assay with UO-31 renal; 99.7% with TK-10 renal; 99.2% in the assay with ACHN renal; 78.3% in the assay with CAKI-1 renal; 59.9% in the assay on A498 renal. The growth in the assay on CCRF-CEM leukemia was 92.3%; with MOLT-4 leukemia, 76.8%.

On to `CNC(=O)c1cc(Oc2ccc3c(c2)sc2nc(-c4cc(C(F)(F)F)cc(C(F)(F)F)c4)cn23)ccn1`, for which the growth in the assay on HCT-15 colon was 70.9%; in the assay with HT29 colon, 38.7%; with SNB-75 CNS it was 23.3%; in the assay on SNB-19 CNS it was 62.8%; in the assay on U251 CNS, 38.6%; with PC-3 prostate, 45.4%. Moreover, the growth in the assay with SK-MEL-5 melanoma is 33%; in the assay on UACC-62 melanoma it was 53.3%; with LOX IMVI melanoma, 50.1%; in the assay with SK-MEL-28 melanoma, 79.3%; in the assay on SK-MEL-2 melanoma, 56.8%; in the assay on EKVX NSCLC it was 45.1%. The growth is 60.2% in the assay on SN12C renal; 61.7% in the assay on UO-31 renal; 36% in the assay on TK-10 renal; 50.3% with ACHN renal; 51.1% in the assay on CAKI-1 renal; 42.5% in the assay on A498 renal. Moreover, the growth is 64.1% in the assay on CCRF-CEM leukemia and 45.3% with MOLT-4 leukemia.

For the origin of these results see PubChem BioAssay (NCI).
